Test results as given in PubChem BioAssay (NCI).
The panel holds about 83,000 compounds, 20% with a hit somewhere; the sample as a whole holds those more often.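 Single-concentration screen, 48 h exposure, 96-well plates. Endpoint: percent growth. Below 10 = active.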

Legend:
Assay in all cases: NCI-60 one-dose screen, 48 h (100 = growth as untreated, 0 = no growth, -100 = all killed)
Conditions in all cases: 10 µM
DU-145 prostate = system: DU-145 prostate
K-562 leukemia = system: K-562 leukemia
MALME-3M melanoma = system: MALME-3M melanoma
MDA-MB-231 breast = system: MDA-MB-231 breast
RXF 393 renal = system: RXF 393 renal
SF-268 CNS = system: SF-268 CNS
SF-295 CNS = system: SF-295 CNS
SF-539 CNS = system: SF-539 CNS
UACC-257 melanoma = system: UACC-257 melanoma
M14 melanoma = system: M14 melanoma

Measured: growth

COCCOC(=O)c1ccc(C(C)C)cc1
inactive: DU-145 prostate 103% | K-562 leukemia 106% | MALME-3M melanoma 92.7% | MDA-MB-231 breast 102% | RXF 393 renal 124% | SF-268 CNS 99.1% | SF-295 CNS 104% | SF-539 CNS 99% | UACC-257 melanoma 81% | M14 melanoma 93.2%

C=C1CC/C=C(\C)C(=O)C[C@@H]2[C@@H]1CC2(C)C
inactive: DU-145 prostate 102% | K-562 leukemia 102% | MALME-3M melanoma 103% | MDA-MB-231 breast 125% | RXF 393 renal 55.1% | SF-268 CNS 99.5% | SF-295 CNS 108% | SF-539 CNS 107% | UACC-257 melanoma 111% | M14 melanoma 98.3%

N#CCCN(CCCN1CCOCC1)CN1C(=O)c2ccccc2C1=O
inactive: DU-145 prostate 109% | K-562 leukemia 91.6% | MALME-3M melanoma 87.6% | MDA-MB-231 breast 113% | RXF 393 renal 98% | SF-268 CNS 115% | SF-295 CNS 98.6% | SF-539 CNS 110% | UACC-257 melanoma 107% | M14 melanoma 125%

COc1cc(C(N)=O)cc(OC)c1OC
inactive: DU-145 prostate 112% | K-562 leukemia 112% | MALME-3M melanoma 110% | MDA-MB-231 breast 105% | RXF 393 renal 119% | SF-268 CNS 101% | SF-295 CNS 100% | SF-539 CNS 98.9% | UACC-257 melanoma 102% | M14 melanoma 107%

Oc1ccc2c(c1)OCC1(O)Cc3cc(O)c(O)cc3C21 (stereo not given)
inactive: DU-145 prostate 99.1% | K-562 leukemia 20.7% | MALME-3M melanoma 88.8% | MDA-MB-231 breast 93.2% | RXF 393 renal 89.1% | SF-268 CNS 96.8% | SF-295 CNS 97.1% | SF-539 CNS 91.7% | UACC-257 melanoma 96.6% | M14 melanoma 90.6%

O=C1Cc2cc(O)ccc2O1
inactive: DU-145 prostate 118% | K-562 leukemia 96.6% | MALME-3M melanoma 92.5% | MDA-MB-231 breast 106% | RXF 393 renal 114% | SF-268 CNS 106% | SF-295 CNS 160% | SF-539 CNS 101% | UACC-257 melanoma 103% | M14 melanoma 98.9%

CC1(O)CCCCC1O (stereo not given)
inactive: DU-145 prostate 115% | K-562 leukemia 94.6% | MALME-3M melanoma 106% | MDA-MB-231 breast 108% | RXF 393 renal 112% | SF-268 CNS 106% | SF-295 CNS 110% | SF-539 CNS 97% | UACC-257 melanoma 83.4% | M14 melanoma 104%

CC(=O)c1c[nH]c2ccccc12
inactive: DU-145 prostate 124% | K-562 leukemia 103% | MALME-3M melanoma 95.2% | MDA-MB-231 breast 114% | RXF 393 renal 104% | SF-268 CNS 113% | SF-295 CNS 100% | SF-539 CNS 105% | UACC-257 melanoma 104% | M14 melanoma 102%

O=C1C=C(Nc2ccc([N+](=O)[O-])cc2)c2ccccc2C1=O
inactive: DU-145 prostate 68.9% | K-562 leukemia 13.2% | MALME-3M melanoma 51.6% | MDA-MB-231 breast 22.5% | RXF 393 renal 69.2% | SF-268 CNS 55.6% | SF-295 CNS 53.1% | SF-539 CNS 36.8% | UACC-257 melanoma 48.8% | M14 melanoma 13.3%

COc1ccccc1N=Nc1c(O)ccc2cc(S(=O)(=O)O)ccc12
inactive: DU-145 prostate 111% | K-562 leukemia 98.1% | MALME-3M melanoma 109% | MDA-MB-231 breast 93.2% | RXF 393 renal 104% | SF-268 CNS 96.5% | SF-295 CNS 94.2% | SF-539 CNS 103% | UACC-257 melanoma 95.8% | M14 melanoma 99.7%

Cc1cc(N)ccc1-c1ccc(N)cc1C
inactive: DU-145 prostate 110% | K-562 leukemia 106% | MALME-3M melanoma 120% | MDA-MB-231 breast 106% | RXF 393 renal 108% | SF-268 CNS 103% | SF-295 CNS 99.2% | SF-539 CNS 93.8% | UACC-257 melanoma 80.7% | M14 melanoma 94.7%

O=C(c1ccccc1)C1CCC1
inactive: DU-145 prostate 117% | K-562 leukemia 99.3% | MALME-3M melanoma 117% | MDA-MB-231 breast 98.3% | RXF 393 renal 109% | SF-268 CNS 100% | SF-295 CNS 104% | SF-539 CNS 103% | UACC-257 melanoma 102% | M14 melanoma 108%

COC(=O)c1cccnc1
inactive: DU-145 prostate 107% | K-562 leukemia 113% | MALME-3M melanoma 112% | MDA-MB-231 breast 100% | RXF 393 renal 105% | SF-268 CNS 95.4% | SF-295 CNS 110% | SF-539 CNS 91.1% | UACC-257 melanoma 90.4% | M14 melanoma 93.9%

N#CC1(Nc2ccc3c4c(cccc24)CC3)CCCCC1
inactive: DU-145 prostate 103% | K-562 leukemia 89.7% | MALME-3M melanoma 93.1% | MDA-MB-231 breast 99.8% | RXF 393 renal 89.8% | SF-268 CNS 97% | SF-295 CNS 98.8% | SF-539 CNS 108% | UACC-257 melanoma 92.9% | M14 melanoma 113%

Cc1cc(Cc2cc(C)c(N)cc2N)c(N)cc1N
inactive: DU-145 prostate 105% | K-562 leukemia 101% | MALME-3M melanoma 95.2% | MDA-MB-231 breast 83.9% | RXF 393 renal 103% | SF-268 CNS 90.9% | SF-295 CNS 104% | SF-539 CNS 103% | UACC-257 melanoma 85.3% | M14 melanoma 101%
